# Measured values as given in PubChem BioAssay (NCATS).
# “And” between values parts separate entries of the source, which are not always exact repeats. Equal entries are not always repeated. Inconclusive results are not listed. A call without a number means that no potency is given here. The source made the active and inactive calls. Unless noted, the call rests on the fitted dose curve; in most records, active means well fitted curve in the direction sought with a large enough effect; inconclusive means small, poorly fitted or top-dose-only effect, or another doubt; inactive means no such curve, though single readings can be large; an effect the other way counts as inactive or inconclusive.
# Assays:
# [1] = target: Cytochrome P450 1A2 (Homo sapiens) (UniProt P05177); assay: p450-cyp1a2 (AID 410; calls by dose curve; further: potency means the concentration at half of the fitted maximal effect)
# Procedure, shortened: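 Luminescent readout of luciferin formed from Luciferin-ME by human CYP1A2; data normalized against complete inhibition by 57 uM furafylline. Enzyme 20nM, substrate 100uM at Km, 100mM KPO4 buffer, 60 min reaction at room temperature.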
# [2] = target: Cytochrome P450 3A4 (Homo sapiens) (UniProt P08684); assay: qHTS Assay for Activators of Cytochrome P450 3A4 (AID 885); further: nearly all actives have a fitted effect of over 65% in size
# Procedure, shortened: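 Signal was normalized against complete inhibition by 57 uM ketoconazole. The reaction used 20nM CYP3A4 with 25uM Luciferin-PPXE, 10-min compound preincubation and a 60-min NADPH-supported step at RT.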
# [3] = target: Cytochrome P450 2D6 (Homo sapiens) (UniProt P10635); assay: qHTS Assay for Inhibitors and Substrates of Cytochrome P450 2D6 (AID 891); further: potency means the concentration at half of the fitted maximal effect; nearly all actives have a fitted effect of over 60% in size
# Procedure, shortened: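 Human CYP2D6 (5 nM) with 30 uM Luciferin-ME EGE (at Km) in 100 mM KPO4, compound preincubated 10 min, then NADPH regeneration system for 60 min at room temperature. Luciferin read by luminescence; normalized to 1.43 uM quinidine.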
# [4] = target: Cytochrome P450 2C19 (Homo sapiens) (UniProt P33261); assay: qHTS Assay for Inhibitors and Substrates of Cytochrome P450 2C19 (AID 899); further: potency means the concentration at half of the fitted maximal effect; nearly all actives have a fitted effect of over 60% in size
# Procedure, shortened: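 Reactions contain 5nM enzyme, 10uM Luciferin-H EGE (KM) and 50mM KPO4; compound preincubates 10 min at 37C, NADPH regeneration starts turnover for 60 min. Luminescence after detection reagent gives activity.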
# [5] = test system: Zika virus NS2B-NS3 protease (linked); assay: 384 well plate NINDS AMC confirmatory qHTS for Zika virus inhibitors (AID 1347163); further: potency means the concentration at half of the fitted maximal effect; nearly all actives have a fitted effect of over 50% in size
# Procedure, shortened: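 Linked NS2B-NS3 protease (final 5 nM, 30 nM or 60 nM) was preincubated with compounds (final up to 1 mM) for ~15 minutes. Ac-VKTGKR-AMC substrate (final 30 microM) then reacted for 25 minutes at room temperature in the dark. Fluorescence (ex 355/em 460 nm) was normalized to no-enzyme and no-inhibitor controls.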
# [6] = test system: Zika virus NS2B-NS3 protease (linked construct); assay: 384 well plate NINDS Rhodamine confirmatory qHTS for Zika virus inhibitors (AID 1347164);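 further: fluorescence from protease cleavage of Ac-LKRR-rhodamine 110 substrate; potency means the concentration at half of the fitted maximal effect; nearly all actives have a fitted effect of over 65% in size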
# Procedure, shortened: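 Linked protease at a final 5 nM, 30 nM or 60 nM was preincubated ~15 min with compounds, then given 10 microM Ac-LKRR-Rhodamine 110. Fluorescence (ex 485/em 538 nm) after 25 min in the dark at room temperature.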
# [7] = Tertiary RLuc qRT-PCR qHTS assay for Zika virus inhibitors (AID 1347169); further: top concentration of the series differs between compounds; nearly all actives have a fitted effect of over 55% in size
# Procedure, shortened: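 Vero cells (1,000 per well) plated overnight at 37 degrees C, treated with compound in DMSO, then infected with recombinant ZIKV-RLuc (Cambodian) at MOI 1-2 for 48-72 hrs. Live-cell Renilla luciferase substrate added; luminescence read after 1-1.5 hrs.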
# [8] = target: Glutathione peroxidase 1 (Homo sapiens) (UniProt P07203); assay: Primary qHTS Assay for Inhibitors of Recombinant Selenoprotein Glutathione Peroxidase 1 (GPX1) (AID 1845191); further: nearly all actives have a fitted effect of over 65% in size
# Procedure, shortened: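 10 nM GPX1 + cpd, 30 min RT; start w/ 1 mM GSH, 0.5 mM cumene hydroperoxide, 0.5 mM NADPH, 100 nM GR, 0.01% BSA; buffer 50 mM Tris-HCl pH 7.5, 2 mM EDTA, 150 mM NaCl; Fl 340/450, 0 & 15 min.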
# [9] = Primary qHTS for inhibitors of nuclear receptor binding SET domain protein 2 (NSD2) in an isogenic RCH-ACV NSD2 p.E1099K mutant (9B) (AID 1645876); further: potency means the concentration at half of the fitted maximal effect; nearly all actives have a fitted effect of over 70% in size
# [10] = target: Ubiquitin carboxyl-terminal hydrolase 1 (Homo sapiens) (UniProt O94782); assay: Inhibitors of USP1/UAF1: Pilot qHTS (AID 504865);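 further: rhodamine fluorescence freed from ubiquitin-rhodamine substrate followed over time; top concentration of the series differs between compounds; nearly all actives have a fitted effect of over 35% in size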
# Procedure, shortened: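 USP1/UAF1 complex (1nM) preincubated with compound 15 min at room temperature, then Ub-Rho substrate (150nM final) added. Fluorescence read kinetically at 480/540 nm, 6 reads every 60 seconds. Buffer: 50mM HEPES pH 7.8, 0.5mM EDTA, 0.1 mg/ml BSA, 1mM TCEP, 0.01% Tween-20.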
# [11] = target: 3',5'-cyclic-AMP phosphodiesterase 4B (Homo sapiens) (UniProt Q07343); assay: qHTS Assay for Inhibitors of PDE-IV (AID 607; active means well fitted activation curve with a large enough effect in the main read-out, with a control signal flat, not every such curve was filed as active)
# Procedure, shortened: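 Cell-based read-out of cAMP via a modified cyclic nucleotide-gated channel and membrane potential dye (535/590 nm) in HEK293 cells expressing PDE4 endogenously. Compounds tested up to 22.9 uM final; 100 uM RO 20-1724 reference.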
# Chain of Glutathione peroxidase 1 (Homo sapiens) (P07203 whole entry, looked up): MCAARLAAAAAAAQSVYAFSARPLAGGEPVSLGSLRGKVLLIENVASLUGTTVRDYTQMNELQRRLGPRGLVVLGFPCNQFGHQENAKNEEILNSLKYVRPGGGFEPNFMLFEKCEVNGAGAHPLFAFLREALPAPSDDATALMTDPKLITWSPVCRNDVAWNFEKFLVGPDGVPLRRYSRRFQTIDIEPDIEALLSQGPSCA
# Chain of Cytochrome P450 3A4 (Homo sapiens) (P08684 whole entry, looked up): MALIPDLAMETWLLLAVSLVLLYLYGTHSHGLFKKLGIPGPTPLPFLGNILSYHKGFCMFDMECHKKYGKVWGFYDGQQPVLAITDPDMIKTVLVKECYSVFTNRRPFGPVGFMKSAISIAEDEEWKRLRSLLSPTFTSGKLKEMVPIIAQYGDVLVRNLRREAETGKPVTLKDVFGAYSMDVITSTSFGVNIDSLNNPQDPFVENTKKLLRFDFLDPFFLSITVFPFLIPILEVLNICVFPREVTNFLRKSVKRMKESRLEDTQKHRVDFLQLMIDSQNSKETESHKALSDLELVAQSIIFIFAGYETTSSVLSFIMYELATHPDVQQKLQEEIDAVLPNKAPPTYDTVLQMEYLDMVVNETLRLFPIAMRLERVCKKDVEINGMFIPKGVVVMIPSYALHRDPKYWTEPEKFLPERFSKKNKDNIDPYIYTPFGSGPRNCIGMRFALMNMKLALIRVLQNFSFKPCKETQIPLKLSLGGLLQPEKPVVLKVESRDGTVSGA
# Chain of Cytochrome P450 2D6 (Homo sapiens) (P10635 whole entry, looked up): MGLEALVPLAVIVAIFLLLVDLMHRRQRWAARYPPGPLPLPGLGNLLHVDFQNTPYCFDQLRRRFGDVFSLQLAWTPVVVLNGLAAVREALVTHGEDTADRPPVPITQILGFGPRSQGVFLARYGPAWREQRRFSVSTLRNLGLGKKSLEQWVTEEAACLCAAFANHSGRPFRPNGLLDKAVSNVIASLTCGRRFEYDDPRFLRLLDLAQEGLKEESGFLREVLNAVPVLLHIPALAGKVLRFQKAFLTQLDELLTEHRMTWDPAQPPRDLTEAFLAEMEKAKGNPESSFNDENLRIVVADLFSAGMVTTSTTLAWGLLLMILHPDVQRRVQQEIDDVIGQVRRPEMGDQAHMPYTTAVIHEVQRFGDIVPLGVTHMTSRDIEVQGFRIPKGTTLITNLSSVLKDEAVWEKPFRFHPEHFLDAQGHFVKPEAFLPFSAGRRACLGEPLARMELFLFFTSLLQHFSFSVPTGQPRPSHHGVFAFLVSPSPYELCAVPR
# Chain of Cytochrome P450 1A2 (Homo sapiens) (P05177 whole entry, looked up): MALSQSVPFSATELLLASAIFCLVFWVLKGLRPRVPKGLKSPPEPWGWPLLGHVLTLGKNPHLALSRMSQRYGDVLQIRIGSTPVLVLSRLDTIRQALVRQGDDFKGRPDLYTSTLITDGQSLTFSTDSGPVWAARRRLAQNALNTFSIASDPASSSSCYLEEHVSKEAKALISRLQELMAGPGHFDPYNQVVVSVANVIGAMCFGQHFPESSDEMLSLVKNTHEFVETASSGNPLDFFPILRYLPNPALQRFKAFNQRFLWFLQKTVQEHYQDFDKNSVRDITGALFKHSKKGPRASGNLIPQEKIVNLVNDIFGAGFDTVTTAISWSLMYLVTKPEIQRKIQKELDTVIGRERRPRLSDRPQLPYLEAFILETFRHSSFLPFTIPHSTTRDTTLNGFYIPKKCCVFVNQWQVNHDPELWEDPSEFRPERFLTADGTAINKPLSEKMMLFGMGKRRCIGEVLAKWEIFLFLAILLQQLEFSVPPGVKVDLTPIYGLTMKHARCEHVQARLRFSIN
# Chain of Ubiquitin carboxyl-terminal hydrolase 1 (Homo sapiens) (O94782 whole entry, looked up): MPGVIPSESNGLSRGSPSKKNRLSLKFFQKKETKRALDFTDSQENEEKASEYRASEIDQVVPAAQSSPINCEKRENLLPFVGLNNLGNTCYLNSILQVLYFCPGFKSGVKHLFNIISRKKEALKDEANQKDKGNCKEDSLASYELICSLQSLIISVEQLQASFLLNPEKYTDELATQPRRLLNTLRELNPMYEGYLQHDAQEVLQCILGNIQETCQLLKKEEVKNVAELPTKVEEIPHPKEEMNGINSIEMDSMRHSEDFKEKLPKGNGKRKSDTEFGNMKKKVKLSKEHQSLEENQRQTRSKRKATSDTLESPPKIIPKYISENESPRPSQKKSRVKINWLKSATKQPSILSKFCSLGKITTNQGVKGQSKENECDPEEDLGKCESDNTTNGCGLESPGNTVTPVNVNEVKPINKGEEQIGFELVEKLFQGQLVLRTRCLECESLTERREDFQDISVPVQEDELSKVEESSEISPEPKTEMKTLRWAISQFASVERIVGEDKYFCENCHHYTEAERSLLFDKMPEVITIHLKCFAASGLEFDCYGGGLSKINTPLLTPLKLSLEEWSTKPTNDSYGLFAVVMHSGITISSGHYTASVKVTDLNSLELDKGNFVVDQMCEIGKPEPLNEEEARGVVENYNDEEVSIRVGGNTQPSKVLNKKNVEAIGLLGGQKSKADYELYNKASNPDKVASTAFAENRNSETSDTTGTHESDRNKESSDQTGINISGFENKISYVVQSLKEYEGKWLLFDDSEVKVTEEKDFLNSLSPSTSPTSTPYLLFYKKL
# Chain of Cytochrome P450 2C19 (Homo sapiens) (P33261 whole entry, looked up): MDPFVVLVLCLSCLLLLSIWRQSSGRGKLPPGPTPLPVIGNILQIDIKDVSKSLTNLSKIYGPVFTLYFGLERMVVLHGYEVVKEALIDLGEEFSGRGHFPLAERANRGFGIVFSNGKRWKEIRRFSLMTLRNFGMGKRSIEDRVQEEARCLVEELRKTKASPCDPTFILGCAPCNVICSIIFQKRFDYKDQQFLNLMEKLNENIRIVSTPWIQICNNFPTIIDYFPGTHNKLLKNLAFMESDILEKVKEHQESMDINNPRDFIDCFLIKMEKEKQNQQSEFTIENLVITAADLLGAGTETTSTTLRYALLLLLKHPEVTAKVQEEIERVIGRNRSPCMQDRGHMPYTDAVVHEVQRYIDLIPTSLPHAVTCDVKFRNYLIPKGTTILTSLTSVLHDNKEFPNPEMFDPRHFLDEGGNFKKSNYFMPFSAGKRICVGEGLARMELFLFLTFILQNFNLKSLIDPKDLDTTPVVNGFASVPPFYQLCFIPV
# Chain of 3',5'-cyclic-AMP phosphodiesterase 4B (Homo sapiens) (Q07343 whole entry, looked up): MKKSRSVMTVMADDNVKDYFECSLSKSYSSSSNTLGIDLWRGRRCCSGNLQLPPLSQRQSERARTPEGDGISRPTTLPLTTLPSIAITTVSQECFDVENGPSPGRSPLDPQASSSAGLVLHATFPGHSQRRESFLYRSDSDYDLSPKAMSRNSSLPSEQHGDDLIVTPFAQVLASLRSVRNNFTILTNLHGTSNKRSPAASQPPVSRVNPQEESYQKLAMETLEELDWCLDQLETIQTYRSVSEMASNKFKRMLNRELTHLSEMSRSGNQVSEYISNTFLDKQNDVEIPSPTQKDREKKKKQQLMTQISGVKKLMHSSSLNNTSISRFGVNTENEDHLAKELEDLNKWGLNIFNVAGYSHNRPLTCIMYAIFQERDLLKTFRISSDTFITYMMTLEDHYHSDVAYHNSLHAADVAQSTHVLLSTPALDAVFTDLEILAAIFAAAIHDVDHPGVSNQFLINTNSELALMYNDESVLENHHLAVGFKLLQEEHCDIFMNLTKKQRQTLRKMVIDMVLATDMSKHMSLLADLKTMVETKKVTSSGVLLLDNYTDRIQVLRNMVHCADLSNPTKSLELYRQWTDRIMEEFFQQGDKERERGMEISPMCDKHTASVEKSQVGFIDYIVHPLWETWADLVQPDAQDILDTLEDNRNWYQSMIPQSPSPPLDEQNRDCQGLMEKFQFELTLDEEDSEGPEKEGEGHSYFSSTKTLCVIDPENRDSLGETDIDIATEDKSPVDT
compound,measurement,setting,value
C=CC(C)(C)c1[nH]c2ccccc2c1C1=C(O)C(=O)C(c2c[nH]c3c(CC=C(C)C)cccc23)=C(O)C1=O,Potency,[1],25.1 µM (active)
same,Potency,[2],inactive
same,Potency,[3],0.0063 µM (active)
same,Potency,[4],1.26 µM (active)
same,Potency,[5],11.2 µM (active)
same,Potency,[6],0.631 µM (active)
same,Potency,[7],inactive
same,Potency,[8],inactive
COc1ccc(C(=O)Nc2ccc(C(=O)OCc3cc(=O)n4nc(C5CC5)sc4n3)cc2)cc1,Potency,[7],inactive
Clc1cc(OCc2nnc3sc(Cc4ccccc4)nn23)c(Cl)cc1OCc1nnc2sc(Cc3ccccc3)nn12,Potency,[5],28.2 µM (active)
same,Potency,[6],7.94 µM (active)
same,Potency,[7],inactive
C[C@@H](Nc1cc(F)cc(F)c1)c1cc(C(=O)N(C)C)cc2c(=O)cc(N3CCOCC3)oc12,Potency,[9],259 nM (active) and 235 nM (active)
same,Potency,[8],inactive
Nc1cc(N)c(N=Nc2ccc(S(=O)(=O)Nc3nccs3)cc2)cc1N=Nc1ccc(S(=O)(=O)Nc2nccs2)cc1,Potency,[5],63.1 µM (active)
same,Potency,[6],20 µM (active)
same,Potency,[7],inactive
O=C(CCCCCCC(=O)Nc1ccc(C2OC(CSc3nc(-c4ccccc4)c(-c4ccccc4)o3)CC(c3ccc(CO)cc3)O2)cc1)NO (stereo not drawn),Potency,[9],5.15 µM (active)
NS(=O)(=O)c1ccc(N=Nc2c(O)[nH]c3ccc(Br)cc23)cc1,Potency,[8],inactive
CCCCNC(=O)[C@@H]1Cc2ccccc2N1C(=O)[C@H](N)CC,Potency,[1],20 µM (active)
same,Potency,[10],inactive
O=C1c2ccccc2CC[C@H]1CNCCc1ccc(O)cc1,Potency,[11],inactive
same,Potency,[2],inactive
same,Potency,[3],0.398 µM (active)
COc1cc(O)c2c(=O)c(O)c(-c3ccc(O)c(O)c3)oc2c1,Potency,[2],inactive
same,Potency,[10],inactive
same,Potency,[9],10.3 µM (active)
same,Potency,[8],inactive
